Assay results as given in PubChem BioAssay (Tox21).
Results filed as inconclusive are left out. Calls of active or inactive are those of the source. The call rests on the fitted dose curve; in most records, active means well fitted cell-killing curve with a large enough effect in the repeat runs; inconclusive means weak or mixed curves; inactive means no such curve, though single readings can be large or run the other way.

assay: qHTS assay to identify small molecule antagonists of the androgen receptor (AR) signaling pathway - cell viability counter screen (AID 743033; further: nearly all actives have a fitted effect of over 45% in size); details: AR-bla HEK293 viability, CellTiter-Glo luminescence, 16 h; series mostly up to 58.5 µM
Text: National Center for Advancing Translational Sciences [NCATS]
NIH Chemical Genomics Center [NCGC]
U.S. Environmental Protection Agency [EPA]
National Institutes of Environmental Health Sciences [NIEHS]
National Toxicology Program [NTP]
U.S. Food and Drug Administration [FDA]
Androgen receptor (AR), a nuclear hormone receptor, plays a critical role in AR-dependent prostate cancer and other androgen related diseases. Endocrine disrupting chemicals (EDCs) and their interactions with steroid hormone receptors like AR may cause disruption of normal endocrine function as well as interfere with metabolic homeostasis, reproduction, developmental and behavioral functions. To identify the compounds that inhibit AR signaling, GeneBLAzer AR-UAS-bla-GripTite cell line (Invitrogen, Carlsbad, CA, USA) containing a beta-lactamase reporter gene under control of an Upstream Activator Sequence (UAS) stably integrated into HEK293 cells was used to screen the Tox21 10K compound library. The cytotoxicity of the Tox21 compound library against the AR-bla cell line was tested in parallel by measuring the cell viability using CellTiter-Glo assay in the same wells.
Tox21 Assay Protocol Summary:
AR-bla cells were dispensed at 2,000 cells/5 uL of assay medium per well into black wall/clear-bottom 1536-well plates using a Multidrop Combi (ThermoFisher Scientific, Waltham, MA) dispenser. After the assay plates were incubated at a 37C and 5% CO2 for 4 hr, 23 nL of compounds dissolved in DMSO, positive controls or DMSO only was transferred to the assay plate by a Pintool station (Kalypsys, San Diego, CA), followed by addition of 1 uL of agonist (R1881) in culture medium using a Bioraptr Flying Reagent Dispenser (FRD) workstation (Beckman Coulter, Indianapolis, IN, USA). The plates were incubated at a 37C and 5% CO2 for 16 h. After 1 uL of LiveBLAzerTM B/G FRET substrate was added using a Bioraptr FRD, the plates were incubated at room temperature for 2 h and fluorescence intensity was measured by an Envision plate reader (PerkinElmer, Shelton, CT). For cell viability readout that measures cytotoxicity, 4 ul/well of CellTiter-Glo reagent was added into the assay plates using a Bioraptr FRD. After 30 min incubation at room temperature, the luminescence intensity in the plates was measured using a ViewLux (PerkinElmer) plate reader.

Q: Which outcome does the source give for CCCC1CCC(=O)O1 (stereo not given) here?
A: inactive

Q: For CN1CCN(C2=Nc3ccccc3Oc3ccc(Cl)cc32)CC1, which outcome is on record?
A: inactive

Q: Which outcome does the source give for COc1ccc(S(=O)(=O)Nc2nnc(CC(C)C)s2)cc1 here?
A: inactive

Q: Which outcome does the source give for O=C(O[C@@H](C(=O)O)[C@@H](OC(=O)c1ccccc1)C(=O)O)c1ccccc1 here?
A: inactive

Q: For CC(C)=CCC[C@](C)(O)[C@@H]1CC=C(C)CC1, which outcome is on record?
A: inactive

Q: For O=C1C=CC(=O)O1, which outcome is on record?
A: inactive

Q: For CCN(CC)CCNC(=O)COc1ccc(Cl)cc1, which outcome is on record?
A: inactive

Q: Which outcome does the source give for CC(=O)N[C@@H](CC(C)C)C(=O)O here?
A: inactive

Q: For CN(C)CC[C@@H](c1ccc(Cl)cc1)c1ccccn1, which outcome is on record?
A: inactive

Q: For COc1ccc(Nc2ccc(OC)cc2)cc1, which outcome is on record?
A: inactive

Q: Which outcome does the source give for COc1cc(C)ccc1C(C)C here?
A: inactive

Q: For Cc1c(-c2ccccc2)oc2c(C(=O)OCCN3CCCCC3)cccc2c1=O, which outcome is on record?
A: inactive

Q: Which outcome does the source give for O=C(O)c1ccccc1Nc1cc(Cl)ccc1C(=O)O here?
A: inactive

Q: Which outcome does the source give for CC(C)=CCCC(C)CCOC=O (stereo not given) here?
A: inactive

Q: Which outcome does the source give for O=C1CCN(c2ccccc2)N1 here?
A: inactive

Q: Which outcome does the source give for CCCCCCCOC(=O)CCC here?
A: inactive

Q: For CC1(C)S[C@@H]2[C@H](NC(=O)C(C(=O)O)c3ccccc3)C(=O)N2[C@H]1C(=O)O (stereo not given in full), which outcome is on record?
A: inactive

Q: For CCCCCCCCc1ccc(S(=O)(=O)O)cc1, which outcome is on record?
A: inactive

Q: For OCCN(CCO)c1ccccc1, which outcome is on record?
A: inactive

Q: For CCC(=O)Nc1ccc(O)cc1, which outcome is on record?
A: inactive

Q: With CC1CN(c2ccccc2)NC1=O (stereo not given) as the molecule, how does the outcome read?
A: inactive

Q: With C=CCCCCCCCCO as the molecule, how does the outcome read?
A: inactive

Q: With Cc1ccc(C(C)C)cc1O as the molecule, how does the outcome read?
A: inactive

Q: With CC(=O)OC(C)OC(C)=O as the molecule, how does the outcome read?
A: inactive

Q: Which outcome does the source give for O=c1[nH]cnc2c1ncn2[C@@H]1O[C@H](CO)[C@@H](O)[C@H]1O here?
A: inactive

Q: Which outcome does the source give for CN1CCN(C2=Nc3cc(F)ccc3Cc3ccccc32)CC1 here?
A: inactive

Q: For NS(=O)(=O)c1cc(-c2nn[nH]n2)c(NCc2cccs2)cc1Cl, which outcome is on record?
A: inactive

Q: For O=C1CCCCC1C1CCCCC1 (stereo not given), which outcome is on record?
A: inactive

Q: Which outcome does the source give for CCOC(=O)C(Br)c1ccccc1 (stereo not given) here?
A: inactive

Q: With OCC(CBr)(CBr)CBr as the molecule, how does the outcome read?
A: inactive

Q: Which outcome does the source give for O=C(O)[C@@H](O)[C@H](O)[C@H](O)[C@@H](O)C(=O)O here?
A: inactive

Q: With CCC(=O)O[C@]1(C(=O)SCF)[C@H](C)C[C@H]2[C@@H]3C[C@H](F)C4=CC(=O)C=C[C@]4(C)[C@@]3(F)[C@@H](O)C[C@@]21C as the molecule, how does the outcome read?
A: inactive

Q: Which outcome does the source give for CCOC(=O)C1CC(=O)C(=C(O)C2CC2)C(=O)C1 (stereo not given) here?
A: inactive

Q: Which outcome does the source give for CC(C)CCCCCCc1ccc(OCCOCCO)cc1 here?
A: inactive

Q: Which outcome does the source give for CN(C)Cc1ccccc1 here?
A: inactive

Q: Which outcome does the source give for Cn1cnc2c(F)c(Nc3ccc(Br)cc3Cl)c(C(=O)NOCCO)cc21 here?
A: inactive

Q: With CN1C(=O)CC(c2ccccc2)C1=O (stereo not given) as the molecule, how does the outcome read?
A: inactive

Q: For CCC1(C)NC(=O)NC1=O (stereo not given), which outcome is on record?
A: inactive

Q: Which outcome does the source give for Cc1ncc(CO)c(CN)c1O here?
A: inactive

Q: Which outcome does the source give for CNCCC(Oc1ccccc1OC)c1ccccc1 (stereo not given) here?
A: inactive
